# Compound activity: PubChem BioAssay, National Center for Advancing Translational Sciences (NCATS)
# POLI inh: DNA polymerase iota (human) inhibition. hit rate 1% among 390,000. Q9UNA4. Potency, µM (series often up to 115 µM), for the others: top-dose activity, negative = inhibition, most hits filed as inhibitors. Pol iota fluorescent replication assay, 10 min. AID 588590; further: potency means the concentration at half of the fitted maximal effect
#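 Pol iota at 10 nM preincubated 15 min with compounds at room temperature; reaction started with fluorescent substrate, 50 nM final. Fluorescence read kinetically at 0 and 10 min; buffer-only wells as negative control.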
# Tb PGK inh: inhibitors of T. brucei phosphoglycerate kinase. AID 602233. Potency, µM (top dose mostly 57.5 µM), inactives show top-dose activity change, negative = inhibition, actives largely listed as inhibitors. P07378. hit rate 0.043% among 380,000. PGK/GAPDH coupled, Kinase-Glo luminescence, 60 min; further: potency means the concentration at half of the fitted maximal effect; on the % scale 0 is the no-effect control and ±100 the full control effect; nearly all actives have a fitted effect of over 60% in size
#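 Luminescent ATP detection (Kinase-Glo Plus) follows a 60-minute room-temperature incubation, with wells lacking PGK as controls. Buffer: 100 mM TEA (pH 7.6), 5 mM MgCl2, 0.01% Tween-20. Coupling enzyme GAPDH (100 nM final) supplies unstable 1,3-BPG in-well.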
# Pol eta inh-1: blocks human DNA polymerase eta activity | hit rate 1.2% among 390,000 | AID 588591 | Q9Y253 | Potency, µM (titrated, usually from 114 µM), for inactives: at the highest dose activity change, negative = inhibition, hits mostly inhibitors | recombinant Pol eta, fluorescent DNA replication assay; further: potency means the concentration at half of the fitted maximal effect; on the % scale 0 is the no-effect control and ±100 the full control effect
#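 Pol eta (10 nM) was preincubated with compounds for 15 min at room temperature, after which fluorescent replication substrate (50 nM final) was added to start the reaction. Fluorescence was read kinetically at 0 and 10 min.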
# FEN1 inhibitor: blocks human flap endonuclease 1. Recombinant FEN1 flap cleavage, fluorescence, 15 min. Potency, µM (titrated, usually from 114 µM), for the others: at the highest dose activity change, negative = inhibition, hits mostly inhibitors. hit rate 0.35% among 390,000. AID 588795; further: potency means the concentration at half of the fitted maximal effect; on the % scale 0 is the no-effect control and ±100 the full control effect; nearly all actives have a fitted effect of over 65% in size
#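 Enzyme 10 nM, 15 min RT preincubation with compound; start with substrate 50 nM final; reads at 0 and 15 min; qHTS titration, four-parameter Hill fit.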
# Pol beta inh: blocks human DNA polymerase beta activity; Pol beta primer extension/strand displacement, fluorescence kinetic; Potency, µM (highest dose often 114 µM), inactives show at the top dose activity change, negative = inhibition, actives largely listed as inhibitors; hit rate 1.3% among 340,000; AID 485314; further: potency means the concentration at half of the fitted maximal effect; on the % scale 0 is the no-effect control and ±100 the full control effect
#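 Enzyme-only controls used 10 nM Pol beta; buffer lacking enzyme served as negative control. Compound preincubated 15 min, then 50 nM substrate added; 0 and 10 min reads at room temperature.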
# Pol kappa inh-1: DNA polymerase kappa (human) inhibition; Q9UBT6; purified Pol kappa, fluorescent DNA synthesis assay, 10 min; Potency, µM (highest dose often 107 µM), for the others: top-dose activity, negative = inhibition, usual class: inhibitors; hit rate 0.53% among 400,000; AID 588579; further: potency means the concentration at half of the fitted maximal effect; on the % scale 0 is the no-effect control and ±100 the full control effect
# Target sequence (Q9UBT6 whole entry, looked up): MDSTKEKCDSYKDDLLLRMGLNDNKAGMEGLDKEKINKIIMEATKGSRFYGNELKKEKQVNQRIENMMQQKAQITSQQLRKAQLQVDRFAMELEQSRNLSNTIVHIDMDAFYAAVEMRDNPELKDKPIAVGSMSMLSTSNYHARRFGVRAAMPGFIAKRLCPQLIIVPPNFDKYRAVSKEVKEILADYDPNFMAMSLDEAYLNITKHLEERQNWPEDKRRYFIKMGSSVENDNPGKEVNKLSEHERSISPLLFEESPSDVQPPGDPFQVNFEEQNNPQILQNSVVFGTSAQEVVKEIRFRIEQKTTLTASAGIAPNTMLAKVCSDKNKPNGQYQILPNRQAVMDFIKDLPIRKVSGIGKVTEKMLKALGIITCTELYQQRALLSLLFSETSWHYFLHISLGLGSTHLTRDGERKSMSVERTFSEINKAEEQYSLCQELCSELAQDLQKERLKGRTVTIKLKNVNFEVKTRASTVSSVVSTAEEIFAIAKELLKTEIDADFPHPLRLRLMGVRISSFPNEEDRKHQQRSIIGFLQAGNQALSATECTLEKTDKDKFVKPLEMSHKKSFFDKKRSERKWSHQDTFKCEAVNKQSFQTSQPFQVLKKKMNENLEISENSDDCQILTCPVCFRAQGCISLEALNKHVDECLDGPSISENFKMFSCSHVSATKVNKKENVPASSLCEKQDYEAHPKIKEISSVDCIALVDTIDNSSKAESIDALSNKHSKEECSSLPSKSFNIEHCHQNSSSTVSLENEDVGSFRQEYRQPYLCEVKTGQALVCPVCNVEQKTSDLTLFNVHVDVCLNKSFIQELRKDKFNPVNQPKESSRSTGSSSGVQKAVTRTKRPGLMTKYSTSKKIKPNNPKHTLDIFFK
#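 Activity was followed as the change in fluorescence between reads at 0 and 10 min after starting the reaction with 50 nM substrate. Beforehand, 10 nM polymerase had been preincubated with compound for 15 min at room temperature.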
# GALK inh confirm: confirmation of human galactokinase (GALK) inhibitors; Potency, µM (doses to about 115 µM), inactives show at the highest dose activity, negative = inhibition, hits mostly inhibitors; purified GALK, Kinase-Glo ATP depletion luminescence; hit rate 70% among 150; shares compounds with Pol eta inh-1
# GALK redox cs: generates H2O2 by redox cycling, flagging GALK artifacts. Potency, µM (top dose mostly 115 µM), inactives show at the top dose activity change, negative = H2O2 signal, actives largely listed as inhibitors. Phenol red-HRP H2O2 redox cycling, absorbance 600 nm. shares compounds with Pol eta inh-1. hit rate 40% among 150
# HEK293 viability: reduces HEK-293 cell viability in GALK counter-screen | AID 2547 | HEK-293 viability, ATP luminescence (CellTiter-Glo), 24/48 h | shares compounds with Pol eta inh-1 | Potency, µM (top dose mostly 46.1 µM), inactives show top-dose activity change, negative = cytotoxicity, actives largely listed as inhibitors | hit rate 10% among 170; further: potency means the concentration at half of the fitted maximal effect; on the % scale 0 is the no-effect control and ±100 the full control effect
# Pol kappa inh-2: confirmation of human DNA polymerase kappa inhibitors. hit rate 76% among 920. purified Pol-kappa, fluorescent strand-displacement substrate. Potency, µM, hits mostly inhibitors. shares compounds with Pol eta inh-1; further: potency means the concentration at half of the fitted maximal effect
# Pol eta inh-2: confirmation of human DNA polymerase eta inhibitors; hit rate 64% among 2,600; Potency, µM, hits mostly inhibitors; shares compounds with Pol eta inh-1; Pol eta primer extension, TAMRA/BHQ fluorescence, 10 min; AID 720502; further: potency means the concentration at half of the fitted maximal effect
# Numbers without * were called inactive; i = inactive; ? = inconclusive; / = no result shown; [ ] = another dose, or the depositor's remark. This is a sample that favours compounds with a hit; in the whole collection about 2.4% have one here. The call rests on the fitted dose curve; in most records, active means well fitted curve in the direction sought with a large enough effect; inconclusive means small, poorly fitted or top-dose-only effect, or another doubt; inactive means no such curve, though single readings can be large; an effect the other way counts as inactive or inconclusive.
SMILES,POLI inh,Tb PGK inh,Pol eta inh-1,FEN1 inhibitor,Pol beta inh,Pol kappa inh-1,Pol eta inh-2,others
CC(C)c1ccc(C(=O)C[N+]2(C)CCOCC2)cc1,32.2%,/,/,-1.4%,/,18.4%,/,
CCN(CC)c1ccc(/C=C2\C(=O)c3ccc(C(=O)O)cc3C2=O)cc1,?,-22.1%,7.94µM*,39.8µM*,39.8µM*,?,26.9*,
CN(Cc1ccccc1)c1nc2c(S(=O)(=O)c3cccc(Cl)c3)nnn2c2ccsc12,12.7%,3.6%,-16.9%,1.8%,13.1%,0.8%,/,
O=C(COc1ccc(/C=N/NC(=O)c2ccccc2Br)cc1)Nc1ccccc1,35.7%,i,-11.5%,-1.0%,?,4.9%,/,
Cc1cc(N(C)C)cc(C)c1/C=C/c1ccnc2ccccc12,14.6%,/,/,-12.5%,/,0.4%,/,
O=C(c1ccco1)N(CCC(c1ccccc1)c1ccco1)Cc1ccccc1 (stereo unspecified),28.2µM*,-8.0%,22.4µM*,-12.1%,25.1µM*,79.4µM*,?,Pol kappa inh-2=67*
O=C1CCCC2=C1C1(CCC1)N=C(Nc1nc3ccccc3o1)N2,/,/,/,/,/,/,/,HEK293 viability=-1.0%
C/C(N)=C(/C#N)C(=O)CSc1nnnn1-c1ccccc1,?,-12.7%,15.8µM*,4.9%,35.5µM*,-13.1%,26.9*,
O=C(N/N=C/c1coc2ccccc2c1=O)c1cc(Br)c(O)c(Br)c1,-7.2%,-5.8%,?,5.8%,-13.4%,-12.4%,?,
C[C@@H]1Cc2c(O)c(O)cc(O)c2C(=O)O1,?,-18.8%,22.4µM*,56.2µM*,2.82µM*,79.4µM*,67.5*,
O=C(O)CCCC/C=C(\c1ccccc1)c1cccnc1,/,/,/,/,/,5.4%[19.4 µM],/,
Cc1cccc(NC(=O)c2sc3nc(-c4cc5ccc(O)cc5oc4=O)[nH]c(=O)c3c2C)c1,41.4%,-3.7%,?,-8.5%,?,-3.2%,?,
COc1ccc(CNC(=O)CCS(=O)(=O)c2ccc(Br)cc2)cc1,?,?,?,-3.7%,-29.8%,?,75.7*,
Cc1occc1-c1nnc(SCC(=O)NCc2ccco2)n1CC(C)C,-23.2%,-17.1%,25.1µM*,1.8%,?,?,?,
CCN(c1ccccc1)S(=O)(=O)c1c(C)nc2scc(C)n2c1=O,-1.0%,-4.8%,-1.8%,-10.1%,2.0%,-15.1%,/,
COC(=O)[C@H](C)NS(=O)(=O)C1CC1,8.6%,/,/,12.3%,/,5.8%,/,
CCOc1ccc(CCNC(=O)CCCn2c(=O)c3cccn3c3ccccc32)cc1,11.7%,i,-10.3%,0.9%,3.3%,8.6%,/,
Cc1csc2nc3cc(C(N)=O)ccc3c(=O)n12,17.6%,-4.8%,-12.8%,-3.8%,1.2%,11.8%,/,
NC1CCc2ccc([N+](=O)[O-])cc21 (stereo unspecified),3.4%,/,/,-9.2%,/,-5.8%,/,
CC(=O)C(=Cc1ccc(C(=O)O)cc1)C(C)=O,?,-8.0%,39.8µM*,8.4%,?,?,?,
CCOC(=O)c1[nH]c(C)c(C(=O)O)c1C,/,/,/,/,-0.5%,/,/,
CC(=O)Nc1ccc(N2C(=O)c3cccc4c(O)ccc(c34)C2=O)cc1,?,?,31.6µM*,?,?,?,?,Pol kappa inh-2=29.9*
Cc1ccccc1CNC1CCCCC1,4.7%,-2.7%,-19.0%,4.6%,-0.5%,-27.4%,/,
CCCCCCCCCCCCCCCCCCN(CCCCCCCCCCCCCCCCCC)c1ccc(/C=C/c2ccc(C=O)cc2)cc1,21.0%,/,/,-3.7%,/,-19.8%,/,
N#C/C(=C\c1ccc(-c2ccc(C(=O)O)cc2)o1)c1nc2ccccc2[nH]1,31.6µM*,-2.3%,28.2µM*,44.7µM*,?,?,33.8*,Pol kappa inh-2=13.4*
SMILES,POLI inh,Tb PGK inh,Pol eta inh-1,FEN1 inhibitor,Pol beta inh,Pol kappa inh-1,Pol eta inh-2,others
CC(=O)NCCCC[C@H](NC(=O)OC(C)(C)C)C(=O)Nc1ccc2c(C(F)(F)F)cc(=O)oc2c1,/,/,/,/,/,10.8%[60.1 µM],/,
NC(=O)N/N=C/c1ccc(-c2ccc(S(=O)(=O)Nc3ncccn3)cc2)o1,?,-0.2%,35.5µM*,-9.9%,/,?,67.5*,Pol kappa inh-2=37.7*
CC(=O)c1ccc(N2CCN(S(=O)(=O)c3ccc(-c4coc(C)n4)cc3)CC2)cc1,?,-11.5%,79.4µM*,-6.4%,44.7µM*,-4.1%[60.1 µM],?,
Cc1cc2c(=O)n(Cc3ccco3)c(SCC(=O)NCc3ccco3)nc2s1,35.5µM*,-1.4%,?,-10.5%,?,?,?,
COC(=O)c1ccccc1NC(=O)c1cc2nc(-c3ccc(OC)cc3)cc(C(F)(F)F)n2n1,-2.4%,5.3%,0.4%,-4.8%,40.0%,-9.3%,/,
COc1ccc(OCCn2nnc3sc4c(c3c2=O)CCCC4)cc1,70.8µM*,/,/,-2.1%,11.2µM*,?,?,Pol kappa inh-2=?
O=c1c(O)c(-c2ccccc2O)oc2cc(O)cc(O)c12,/,/,/,/,/,3.9%[60.1 µM],/,
Cc1nn(CC(=O)NC2C(=O)N3C(C(=O)O)=C(CSc4nnnn4C)CSC23)cc1Br (stereo unspecified),-26.3%,-22.8%,?,9.3%,31.6µM*,-19.1%,75.7*,
